Among all 5,500 compounds or so, about 2,000 (36%) were called active. About 18% were inconclusive and are not listed. Cut-off read from the data, not from the text of the source: active = normalized growth mostly below about 0.91 (no sharp cut-off); inconclusive = no clear call, values can overlap the other calls; inactive = mostly above about 0.92. This is one part of the list.
Test: chemical genetic growth profiling, strain panel (AID 1159580);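 note: tested at 20 µM; growth read once vehicle control cultures reached saturation at 30 °C; 1 = growth at the plate median or of vehicle wells; lower values mean less growth of the strain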
Settings: S. cerevisiae deletion strains, growth OD

Measured: normalized growth

CCCN(CCc1ccccc1)C1CCc2c(O)cccc2C1 (centres undefined)
inactive: locus YAL013W, strain DEP1, hits give low values 0.992 | locus YAL040C, strain CLN3, hits give low values 1.02 | locus YCL061C, strain MRC1 (second series), hits give low values 1 | locus YDR363W, strain ESC2, hits give low values 1.02 | locus YER002W, strain NOP16, hits give low values 1 | locus YGR229C, strain SMI1, hits give low values 0.988 | locus YJR075W, strain HOC1, hits give low values 1 | locus YMR263W, strain SAP30, hits give low values 1 | locus YMR307W, strain GAS1, hits give low values 0.997 | locus YNL153C, strain GIM3, hits give low values 0.957 | locus YNL175C, strain NOP13, hits give low values 1 | locus YNL224C, strain SQS1, hits give low values 1.01 | locus YOR083W, strain WHI5 (second series), hits give low values 1.02 | locus YPL055C, strain LGE1, hits give low values 0.973

— PubChem BioAssay AID1159580 (chemical genetic matrix, 2015)
